Structures can show the parent of a compound that is named as a salt. ± gives the standard deviation or the standard deviation of the averaged measurements.
Assays:
Details in all cases: 25 µM; exposure: 24-48 hpf
[1] = test system: Danio rerio Tg(wt1b:EGFP) embryo, pronephros; assay: glomerular separation, fold change vs DMSO control; higher = glomeruli further apart (abnormal)
In short: (§1)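 In HEPES-buffered E3 with 0.003% PTU and 0.5% DMSO, dechorionated Tg(wt1b:EGFP) zebrafish embryos were exposed to 25 μM compound from 24 to 48 hpf at 28.5°C. Pronephroi were then imaged dorsally at 470 nm in 10 z-slices, in 96-well plates filled with agarose. On maximum projections, a Fiji macro turned 16 manually placed reference points into distances and angles, and values more than 2 SD from the feature mean were excluded. Features are fold changes relative to the mean of DMSO-treated embryos from the same day.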

[2] = test system: Danio rerio Tg(wt1b:EGFP) embryo, pronephros; assay: glomerular width (mean of left and right), fold change vs DMSO control; higher = wider glomerulus
In short: as §1

[3] = test system: Danio rerio Tg(wt1b:EGFP) embryo, pronephros; assay: fraction of imaged embryos annotated as normal kidney; higher = less nephrotoxic; extreme values may be limits of the assay
In short: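 The read-out is the proportion of embryos in each treatment manually annotated as normal-kidney. Exposure ran from 24 to 48 hpf at 28.5°C in 12-well plates, using dechorionated Tg(wt1b:EGFP) zebrafish embryos in 5 mM HEPES-buffered E3 with 0.003% PTU, 0.5% DMSO and 25 μM compound. For imaging, larvae were anaesthetised with tricaine, positioned dorsally in agarose-filled 96-well plates and captured by widefield fluorescence (470 nm, 10 z-slices), with scoring done on maximum projections.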

[4] = test system: Danio rerio Tg(wt1b:EGFP) embryo, pronephros; assay: pronephric angle neck segment to proximal convoluted tubule (mean of left and right), fold change vs DMSO control; higher = larger pronephric angle
In short: as §1

Q: With `Cc1c(OCC(F)(F)F)ccnc1C[S+]([O-])c1nc2ccccc2[nH]1` (stereo not drawn) [Lansoprazole] as the compound, how does the glomerular separation [1] read?
A: Its glomerular separation is 1.25 ± 0.57.

Q: What about the glomerular width [2] of the same compound?
A: The glomerular width was 0.949 ± 0.04.

Q: And the “fraction of imaged embryos annotated as normal kidney” value (from here on “fraction of imaged embryos annotated”) [3]?
A: The value was 0.333.

Q: What about the “pronephric angle neck segment” value [4] of the same compound?
A: The value was 1.17 ± 0.034.

Q: With `C/C(=C\C(=O)OCCCCCCCCC(=O)O)C[C@@H]1OC[C@H](C[C@@H]2O[C@H]2[C@@H](C)[C@H](C)O)[C@@H](O)[C@H]1O` [Mupirocin] as the compound, how does the glomerular separation [1] read?
A: The glomerular separation was 0.88 ± 0.41.

Q: What about the glomerular width [2] of the same compound?
A: Its glomerular width is 1.01 ± 0.013.

Q: And the “fraction of imaged embryos annotated” value [3]?
A: Its value is 0.75.

Q: And the “pronephric angle neck segment” value [4]?
A: The value was 0.985 ± 0.046.

Q: Which results are given for `COc1cnc(NS(=O)(=O)c2ccc(N)cc2)nc1` [Sulfameter]?
A: glomerular separation [1]: 0.925 ± 0.34; glomerular width [2]: 1.01 ± 0.021; fraction of imaged embryos annotated as normal kidney [3]: 0.833; pronephric angle neck segment [4]: 0.9915 ± 0.0018

Q: Which glomerular separation [1] does the source give for `CC(=O)N(CC(O)CO)c1c(I)c(C(=O)NCC(O)CO)c(I)c(C(=O)NCC(O)CO)c1I` (stereo not drawn) [Iohexol] here?
A: Its glomerular separation is 1.06 ± 0.38.

Q: And the glomerular width [2]?
A: The glomerular width was 0.963 ± 0.072.

Q: And the “fraction of imaged embryos annotated” value [3]?
A: Its value is 0.75.

Q: And the “pronephric angle neck segment” value [4]?
A: Its value is 0.962 ± 0.069.

Q: What does the source list for `Cc1cccc(C)c1OCC(C)N` (stereo not drawn) [Mexiletine hydrochloride]?
A: glomerular separation [1]: 0.9 ± 0.27; glomerular width [2]: 0.98 ± 0.033; fraction of imaged embryos annotated as normal kidney [3]: 0.917; pronephric angle neck segment [4]: 0.98 ± 0.041

Q: How did the glomerular separation [1] turn out when `CC(=O)OC(C)C[N+](C)(C)C` (stereo not drawn) [Methacholine chloride] was run?
A: The glomerular separation was 0.765 ± 0.28.

Q: And the glomerular width [2]?
A: The glomerular width was 1.08 ± 0.0033.

Q: What about the “fraction of imaged embryos annotated” value [3] of the same compound?
A: Its value is 0.833.

Q: What about the “pronephric angle neck segment” value [4] of the same compound?
A: Its value is 0.972 ± 0.011.

Q: What does the source list for `COc1cc2ncnc(Nc3ccc(F)c(Cl)c3)c2cc1OCCCN1CCOCC1` [Gefitinib]?
A: glomerular separation [1]: 1.29 ± 0.64; glomerular width [2]: 0.981 ± 0.034; fraction of imaged embryos annotated as normal kidney [3]: 1; pronephric angle neck segment [4]: 1.02 ± 0.024

Q: Which glomerular separation [1] does the source give for `CC(=O)/N=c1/sc(S(N)(=O)=O)nn1C` [Methazolamide] here?
A: The glomerular separation was 0.898 ± 0.5.

Q: And the glomerular width [2]?
A: The glomerular width was 1.14 ± 0.06.

Q: And the “fraction of imaged embryos annotated” value [3]?
A: The value was 0.636.

Q: What about the “pronephric angle neck segment” value [4] of the same compound?
A: Its value is 1.02 ± 0.014.

Q: How did the glomerular separation [1] turn out when `O=C1c2c(O)cccc2Cc2cccc(O)c21` [Anthralin] was run?
A: The glomerular separation was 0.949 ± 0.28.

Q: What about the glomerular width [2] of the same compound?
A: Its glomerular width is 0.986 ± 0.02.

Q: What about the “fraction of imaged embryos annotated” value [3] of the same compound?
A: The value was 0.909.

Q: What about the “pronephric angle neck segment” value [4] of the same compound?
A: Its value is 1.06 ± 0.014.

Q: Which results are given for `CC[C@H](c1ccc(O)cc1)[C@@H](CC)c1ccc(O)cc1` [Hexestrol]?
A: glomerular separation [1]: 1.04 ± 0.38; glomerular width [2]: 0.94 ± 0.029; fraction of imaged embryos annotated as normal kidney [3]: 0.25; pronephric angle neck segment [4]: 1.22 ± 0.08

Q: For `CC(Cc1cccc(C(F)(F)F)c1)NCCOC(=O)c1ccccc1` (stereo not drawn) [Benfluorex], which glomerular separation [1] is on record?
A: Its glomerular separation is 0.843 ± 0.23.

Q: And the glomerular width [2]?
A: The glomerular width was 1 ± 0.03.

Q: And the “fraction of imaged embryos annotated” value [3]?
A: Its value is 0.917.

Q: And the “pronephric angle neck segment” value [4]?
A: The value was 1.04 ± 0.045.

Q: Which glomerular separation [1] does the source give for `CC(C)[N+](C)(CCOC(=O)C1c2ccccc2Oc2ccccc21)C(C)C` [Propantheline bromide] here?
A: Its glomerular separation is 1.29 ± 0.47.

Q: And the glomerular width [2]?
A: The glomerular width was 0.966 ± 0.062.

Q: What about the “fraction of imaged embryos annotated” value [3] of the same compound?
A: Its value is 0.667.

Q: And the “pronephric angle neck segment” value [4]?
A: Its value is 0.942 ± 0.01.

Q: Which results are given for `NS(=O)(=O)c1cc2c(cc1Cl)NC(CC1CCCC1)NS2(=O)=O` (stereo not drawn) [Cyclopenthiazide]?
A: glomerular separation [1]: 0.818 ± 0.23; glomerular width [2]: 0.935 ± 0.03; fraction of imaged embryos annotated as normal kidney [3]: 1; pronephric angle neck segment [4]: 1 ± 0.012

Q: Which glomerular separation [1] does the source give for `CN(C)CCN(Cc1ccccc1)c1ccccn1` [Tripelennamine hydrochloride] here?
A: Its glomerular separation is 0.843 ± 0.37.

Q: What about the glomerular width [2] of the same compound?
A: The glomerular width was 0.982 ± 0.054.

Q: What about the “fraction of imaged embryos annotated” value [3] of the same compound?
A: Its value is 1.

Q: And the “pronephric angle neck segment” value [4]?
A: Its value is 1.1 ± 0.083.

Q: Which results are given for `CCC(=O)O[C@@H](O[P@](=O)(CCCCc1ccccc1)CC(=O)N1C[C@H](C2CCCCC2)C[C@H]1C(=O)O)C(C)C` [Fosinopril]?
A: glomerular separation [1]: 1.05 ± 0.44; glomerular width [2]: 1.01 ± 0.023; fraction of imaged embryos annotated as normal kidney [3]: 0.7; pronephric angle neck segment [4]: 1.03 ± 0.013

Q: How did the glomerular separation [1] turn out when `CCCc1cc(=O)[nH]c(=S)[nH]1` [Propylthiouracil] was run?
A: The glomerular separation was 0.81 ± 0.17.

Q: What about the glomerular width [2] of the same compound?
A: Its glomerular width is 1.058 ± 0.0069.

Q: What about the “fraction of imaged embryos annotated” value [3] of the same compound?
A: The value was 1.

Q: What about the “pronephric angle neck segment” value [4] of the same compound?
A: The value was 1.02 ± 0.044.

Q: How did the glomerular separation [1] turn out when `NNc1nncc2ccccc12` [Hydralazine hydrochloride] was run?
A: The glomerular separation was 1.14 ± 0.53.

Q: And the glomerular width [2]?
A: Its glomerular width is 1.04 ± 0.041.

Q: What about the “fraction of imaged embryos annotated” value [3] of the same compound?
A: Its value is 0.818.

Q: And the “pronephric angle neck segment” value [4]?
A: Its value is 1.02 ± 0.039.

Q: Which results are given for `CCCCOc1cc(C(=O)NCCN(CC)CC)c2ccccc2n1` [Dibucaine]?
A: glomerular separation [1]: 1.35 ± 0.37; glomerular width [2]: 0.996 ± 0.044; fraction of imaged embryos annotated as normal kidney [3]: 0.917; pronephric angle neck segment [4]: 1.007 ± 0.0089

Q: Which glomerular separation [1] does the source give for `CCN(CC)CCN[C@@H](C(=O)OCCC(C)C)c1ccccc1` [Camylofine chlorhydrate] here?
A: Its glomerular separation is 0.973 ± 0.34.

Q: And the glomerular width [2]?
A: Its glomerular width is 1.02 ± 0.018.

Q: What about the “fraction of imaged embryos annotated” value [3] of the same compound?
A: Its value is 0.75.

Q: What about the “pronephric angle neck segment” value [4] of the same compound?
A: The value was 0.977 ± 0.015.

Q: With `CCN(CCO)CCCC(C)Nc1ccnc2cc(Cl)ccc12` (stereo not drawn) [Hydroxychloroquine sulfate] as the compound, how does the glomerular separation [1] read?
A: Its glomerular separation is 1.03 ± 0.49.

Q: And the glomerular width [2]?
A: The glomerular width was 1.038 ± 0.0043.

Q: What about the “fraction of imaged embryos annotated” value [3] of the same compound?
A: The value was 0.833.

Q: What about the “pronephric angle neck segment” value [4] of the same compound?
A: Its value is 0.935 ± 0.055.

Q: `NS(=O)(=O)c1cc2c(cc1Cl)NCNS2(=O)=O` [Hydrochlorothiazide] was tested. Which glomerular separation [1] did it give?
A: The glomerular separation was 1.03 ± 0.25.

Q: What about the glomerular width [2] of the same compound?
A: The glomerular width was 0.972 ± 0.024.

Q: And the “fraction of imaged embryos annotated” value [3]?
A: Its value is 0.833.

Q: And the “pronephric angle neck segment” value [4]?
A: Its value is 0.937 ± 0.013.

Q: With `CC(C(=O)O)c1ccc(C(=O)c2cccs2)cc1` (stereo not drawn) [Suprofen] as the compound, how does the glomerular separation [1] read?
A: Its glomerular separation is 1.78 ± 0.63.

Q: And the glomerular width [2]?
A: Its glomerular width is 1.02 ± 0.14.

Q: What about the “fraction of imaged embryos annotated” value [3] of the same compound?
A: The value was 0.75.

Q: And the “pronephric angle neck segment” value [4]?
A: The value was 1.03 ± 0.081.

Q: `CCN(CC)CCNC(=O)c1cc(Cl)c(N)cc1OC` [Metoclopramide monohydrochloride] was tested. Which glomerular separation [1] did it give?
A: Its glomerular separation is 0.868 ± 0.25.

Q: What about the glomerular width [2] of the same compound?
A: The glomerular width was 0.962 ± 0.015.

Q: And the “fraction of imaged embryos annotated” value [3]?
A: Its value is 0.833.

Q: And the “pronephric angle neck segment” value [4]?
A: Its value is 0.944 ± 0.032.

Q: What does the source list for `Cc1cc(/C=C/c2ccc3cc(N(C)C)ccc3[n+]2C)c(C)n1-c1ccccc1` [Pyrvinium pamoate]?
A: glomerular separation [1]: 1.12 ± 0.41; glomerular width [2]: 0.975 ± 0.021; fraction of imaged embryos annotated as normal kidney [3]: 0.833; pronephric angle neck segment [4]: 1.02 ± 0.034

Q: `C[C@]12C=CC(=O)C=C1CC[C@H]1[C@@H]3C[C@@H](O)[C@](O)(C(=O)CO)[C@@]3(C)C[C@H](O)[C@@]12F` [Triamcinolone] was tested. Which glomerular separation [1] did it give?
A: Its glomerular separation is 1.19 ± 0.58.

Q: And the glomerular width [2]?
A: Its glomerular width is 1.23 ± 0.034.

Q: And the “fraction of imaged embryos annotated” value [3]?
A: Its value is 0.75.

Q: And the “pronephric angle neck segment” value [4]?
A: The value was 1.119 ± 0.0058.

Q: Which glomerular separation [1] does the source give for `CC[C@H](C)C(=O)O[C@H]1C[C@H](O)C=C2C=C[C@H](C)[C@H](CC[C@@H](O)C[C@@H](O)CC(=O)O)[C@H]21` [Pravastatin] here?
A: Its glomerular separation is 1.12 ± 0.39.

Q: What about the glomerular width [2] of the same compound?
A: The glomerular width was 0.865 ± 0.051.

Q: What about the “fraction of imaged embryos annotated” value [3] of the same compound?
A: Its value is 1.

Q: And the “pronephric angle neck segment” value [4]?
A: The value was 1.03 ± 0.035.

Q: Which results are given for `C[C@H](N[C@@H](CCc1ccccc1)C(=O)O)C(=O)N1CCC[C@H]1C(=O)O` [Enalaprilat dihydrate]?
A: glomerular separation [1]: 1.03 ± 0.34; glomerular width [2]: 1 ± 0.012; fraction of imaged embryos annotated as normal kidney [3]: 1; pronephric angle neck segment [4]: 1.01 ± 0.025

Source: the supplement of paper PMC7366291
